Only some compounds are listed: those with a hit (about 2.5% of all), similar ones and a draw of the others.
rCAG RNA binder – molecules binding r(CAG) RNA repeats; r(CAG) RNA repeat, TO-PRO-1 dye displacement fluorescence; inhibition, % at 3 µM; 370,000 compounds, 1.3% hits; AID 651821;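 active = inhibition above the plate cutoff, the mean of all test compounds on that plate plus 3 SD, cut at about 35% in these data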;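 note: 0% = DMSO alone and 100% = 100 µM mitoxantrone as full dye displacement; higher means more dye released from RNA so lower well fluorescence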
Exocytosis inh – lytic granule exocytosis inhibition; TALL-104 LAMP-1 surface exposure, flow cytometry; cells stimulated with thapsigargin and PMA; 360,000 compounds, 0.66% hits; inhibition, % at 10 µM; AID 651702;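 active = inhibition above about 55%, limit read from the data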
PG9 Ab binder – small molecules binding HIV-1 gp120 antibody PG9; TR-FRET gp120-PG9 antibody binding; inhibition, % at 6.7 µM; 360,000 compounds, 0.43% hits; AID 624416; in the data active = inhibition above about 8.5%
ABCB6 inh MLPCN – human ABCB6 transporter inhibition; Q9NP58; fluorescence ratio to DMSO, % at 10 µM; 360,000 compounds, 0.19% hits; K562-ABCB6 porphyrin accumulation, flow cytometry, 1 h; active compounds read low;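 active = fluorescence ratio to DMSO below 75%, the collection mean minus 3 SD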;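 note: signal is porphyrin accumulated inside mitochondria; 100% equals median channel fluorescence of DMSO control wells; lower ratio means ABCB6 inhibition with less porphyrin fluorescence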
Target sequence (Q9NP58 whole entry, looked up): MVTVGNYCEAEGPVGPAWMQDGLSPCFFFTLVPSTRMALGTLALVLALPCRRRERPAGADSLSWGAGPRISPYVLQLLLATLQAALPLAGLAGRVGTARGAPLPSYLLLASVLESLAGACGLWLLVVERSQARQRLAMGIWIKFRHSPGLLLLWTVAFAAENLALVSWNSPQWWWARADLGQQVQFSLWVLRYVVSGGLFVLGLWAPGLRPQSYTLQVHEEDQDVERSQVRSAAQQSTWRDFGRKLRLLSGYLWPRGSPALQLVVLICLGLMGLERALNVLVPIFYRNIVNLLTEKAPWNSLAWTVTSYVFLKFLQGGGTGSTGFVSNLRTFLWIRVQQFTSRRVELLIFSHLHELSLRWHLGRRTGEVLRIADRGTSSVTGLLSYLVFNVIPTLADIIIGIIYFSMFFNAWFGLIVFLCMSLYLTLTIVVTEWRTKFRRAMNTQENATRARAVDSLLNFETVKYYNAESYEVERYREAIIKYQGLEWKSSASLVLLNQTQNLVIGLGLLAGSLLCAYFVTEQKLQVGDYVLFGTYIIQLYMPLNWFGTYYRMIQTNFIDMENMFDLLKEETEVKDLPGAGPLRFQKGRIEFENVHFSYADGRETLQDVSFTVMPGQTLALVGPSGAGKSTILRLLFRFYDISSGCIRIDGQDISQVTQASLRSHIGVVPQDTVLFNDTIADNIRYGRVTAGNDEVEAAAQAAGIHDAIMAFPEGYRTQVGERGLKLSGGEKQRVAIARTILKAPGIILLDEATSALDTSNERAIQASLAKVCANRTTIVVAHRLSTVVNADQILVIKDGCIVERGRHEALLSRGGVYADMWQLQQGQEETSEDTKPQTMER
rCAG bind conf – r(CAG) RNA repeat binding, confirmation; inhibition, % at 3 µM; shares compounds with rCAG RNA binder; AID 652065; TO-PRO-1 dye displacement fluorescence; 4,300 compounds, 70% hits;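 active = inhibition above a per-plate cutoff, the mean inhibition of sample wells plus 3 SD, cut at about 35% in these data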;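 note: loss of TO-PRO-1 fluorescence as compound displaces dye from 1x1 AA loop RNA; 0% = DMSO only wells and 100% = 100 µM mitoxantrone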
DNA CAG counter – counter-screen for rCAG RNA binders: DNA CAG dye complex inhibitors | 4,300 compounds, 94% hits | shares compounds with rCAG RNA binder | d(CAG) DNA oligo TO-PRO-1 dye displacement, fluorescence | inhibition, % at 3 µM;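 active = inhibition above its plate's cutoff, the mean test-well inhibition plus 3 SD, cut at about 4.8% in these data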;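 note: 0% = DNA dye mix with DMSO and 100% = 100 µM mitoxantrone; hits displace the dye from DNA and so lower well fluorescence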
* marks the source's active call; other numbers are inactive results; / = not tested or not shown.

SMILES	rCAG RNA binder	Exocytosis inh	PG9 Ab binder	ABCB6 inh MLPCN	rCAG bind conf	DNA CAG counter
COc1ccc(CCN2C(=O)CC(N3CCN(S(=O)(=O)c4ccccc4)CC3)C2=O)cc1OC (stereo unspecified)	-4	-1	-1	98	/	/
O=C(O)Cc1c[nH]c2cccc(O)c12	46*	8	-3	98	29	13*
Cc1ccccc1C(=O)N[C@H](C(=O)N1CCC[C@H]1C(=O)NC1CCCC1)c1ccccc1	-4	/	-1	/	/	/
O=C(Cc1ccccc1)N/N=C/c1cc(Br)cc(Br)c1O	11	-2	-1	80	/	/
Cc1ccc(C(=O)Cn2c(=N)n(N)c3ccccc32)cc1	7	-5	-2	99	/	/
CC1CCN(S(=O)(=O)c2ccc(NC(=O)CN3CCN(C)CC3)cc2)CC1	-4	0	2	102	/	/
COc1ccc(-c2c/c(=N\c3nc(-c4ccccc4)c(C)s3)c3ccccc3o2)cc1O	39*	19	0	218	34	15*
COc1ccccc1N=c1oc2cc(O)ccc2cc1C(=O)NCC1CCCO1 (stereo unspecified)	11	0	-2	102	/	/
CCc1ccc(OCC(=O)c2c(O)c3ccccc3oc2=O)cc1	13	-3	2	97	/	/
O=C(O)c1ccc(Nc2nc(-c3cc4ccccc4oc3=O)cs2)cc1O	72*	2	0	99	84*	48*
O=C(Nc1cccc(-n2cnnn2)c1)c1ccc(OC(F)(F)F)cc1	4	5	-2	90	/	/
Cc1ccc(-n2c(=S)sc3c(=O)n(-c4ccc(F)cc4)c(SCC(=O)O)nc32)cc1C	36*	8	2	84	30	6.4*
Cc1cc(C)n(S(=O)(=O)c2ccc3oc(=O)ccc3c2)n1	-1	46	-1	96	/	/
O=C(O)c1cccc(-n2cccc2C=C2C(=O)c3ccccc3C2=O)c1	57*	10	-1	105	47*	14*
Cc1cccc(/C=N/n2c(COc3ccccc3)n[nH]c2=S)c1	22	-4	1	116	/	/
CC(C)(C)c1ccc(S(=O)(=O)N2CC(C(=O)O)Oc3ccc(Cl)cc32)cc1 (stereo unspecified)	63*	-5	1	98	63*	26*
CS(=O)(=O)N1CCC(C(=O)Nc2cccc(Cl)c2Cl)CC1	-2	6	0	94	/	/
CCCC(C(=O)O)N1C(=O)/C(=C2\C(=O)N(C)c3ccccc32)SC1=S (stereo unspecified)	56*	-2	-3	98	63*	26*
COc1cc(C)c(C(=O)Oc2cc(C)c(C(=O)O)c(O)c2C)c(O)c1C	87*	3	3	102	84*	52*
O=S(=O)(Nc1ncnc2scc(-c3ccc(F)cc3)c12)c1cc(F)ccc1F	54*	3	-2	93	55*	20*
COCc1ccc(-c2ccc3c(c2)c(C#Cc2ccsc2)c(-c2cc(OC)cc(OC)c2)n3C)cc1	5	19	-1	106	/	/
Cc1nc2c(Br)c3nc(C(F)(F)F)[nH]c3c(Br)c2[nH]1	/	-8	/	103	/	/
NC(N)=N/N=C/c1ccc(OS(=O)(=O)c2ccccc2)cc1	18	3	-2	97	/	/
O=C(Nc1ccc2c(c1)C(=O)NC2=O)c1ccc(Cl)s1	-1	-1	-3	101	/	/
O=C(COc1ccc([N+](=O)[O-])cc1)NNC(=O)c1cccs1	1	0	-1	94	/	/
CCOC(=O)C1=C(C)NC(SCc2cc(=O)[nH][nH]2)=C(C#N)C1c1cccs1 (stereo unspecified)	59*	0	-3	92	39*	17*
Cc1ccc(C)c(NC(=O)CSc2sc3c(O)cc(=O)[nH]c3c2C#N)c1	51*	19	1	94	29	11*

Screening results deposited in PubChem BioAssay by several laboratories.
